Assay outcomes deposited in PubChem BioAssay by National Center for Advancing Translational Sciences (NCATS).
DRD3 antagonist: qHTS of D3 Dopamine Receptor Antagonist: qHTS | D(3) dopamine receptor (Homo sapiens), P35462 | D3R cells, DiscoveRx beta-arrestin luminescence, antagonist mode; active compounds read low | max response, negative = inhibition, % | 2.5% of 360,000 active | AID 652054, 2013; in the data active = max response below about -50%; inconclusive = no clear call, values can overlap the other calls; also: % is scaled to controls: 0 for no effect and ±100 for the full control effect
Target sequence (P35462 whole entry, looked up): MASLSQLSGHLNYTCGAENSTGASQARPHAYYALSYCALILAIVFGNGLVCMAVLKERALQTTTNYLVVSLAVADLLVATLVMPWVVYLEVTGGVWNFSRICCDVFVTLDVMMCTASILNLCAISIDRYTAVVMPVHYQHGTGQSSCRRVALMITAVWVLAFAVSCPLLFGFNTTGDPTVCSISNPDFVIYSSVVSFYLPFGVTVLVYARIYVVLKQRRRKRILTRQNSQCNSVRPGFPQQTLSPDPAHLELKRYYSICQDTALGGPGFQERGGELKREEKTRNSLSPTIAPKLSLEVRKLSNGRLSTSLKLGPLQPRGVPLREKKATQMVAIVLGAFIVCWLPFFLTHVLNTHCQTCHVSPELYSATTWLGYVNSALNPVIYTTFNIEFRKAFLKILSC
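Cells plated overnight at 1500 cells/well, then exposed to library compounds with dopamine controls for 90 minutes at 37 degrees C. DiscoveRx reagent added for 30–60 minutes at room temperature; luminescence read, quantitative HTS format.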
HepG2 tox: qHTS for Inhibitors of TGF-b: Cytotox Counterscreen | Potency, µM (series often up to 46.1 µM), without a hit: at the top dose activity change, negative = cytotoxicity, actives largely listed as cytotoxic | AID 588856, 2011 | 0.76% of 410,000 active | HepG2 CAGA-GFP viability, ATP luminescence, 18 h; also: potency is read from the fitted curve at half-maximal effect
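CellTiter-Glo luminescence gave cytotoxicity after 18 hours at 37 degrees C. The cells were HepG2 CAGA-GFP in 1% FBS DMEM, stimulated with 500 pg/mL TGF-beta after compound addition. %Activity was normalised to no-cell wells (complete cell-killing) and DMSO (no toxicity), and curves were fitted and classified.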
ATXN2 expr inh: Primary qHTS for Inhibitors of ATXN expression; 0.72% of 360,000 active; HEK-293 ATXN2-luciferase reporter, luminescence, 24 h; Potency, µM (doses to about 57 µM), for the others: top-dose activity change, negative = inhibition, hits mostly inhibitors; also: potency is read from the fitted curve at half-maximal effect; % is scaled to controls: 0 for no effect and ±100 for the full control effect; nearly all actives have a fitted effect of over 55% in size
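ATXN2-luciferase reporter cells (luciferase flanked by upstream and downstream ATXN2 gene portions) were treated 24 h at 37 °C with compounds at up to 57 uM. SteadyGlo luminescence gave expression; GF-AFC fluorescence gave viability.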
TGFb SMAD3 inh: qHTS for Inhibitors of TGF-b. 1.2% of 410,000 active. HepG2 CAGA-GFP TGF-b/SMAD3 reporter, GFP fluorescence, 18 h; TGF-beta stimulated, 500 pg/mL final. Potency, µM (doses to about 46.1 µM), for the others: top-dose activity, negative = inhibition, usual class: inhibitors. AID 588855, 2011; also: potency is read from the fitted curve at half-maximal effect; % is scaled to controls: 0 for no effect and ±100 for the full control effect; nearly all actives have a fitted effect of over 65% in size
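HEPG2 CAGA-GFP reporter cells (1000/well, DMEM with 1% FBS) received compounds, then recombinant TGF-beta at 500 pg/mL final for 18 hours at 37 degrees C. Per-cell GFP summed per well was normalised to unstimulated and stimulated DMSO controls before curve fitting.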
DRD3 agonist: qHTS of D3 Dopamine Receptor Agonist: qHTS | AID 652048, 2013 | max activation, % | 0.58% of 410,000 active | D3R DiscoveRx beta-arrestin cells, luminescence, 90 min; in the data active = max activation above about 30%; also: 0% is about no effect
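Agonist-mode cell screen: cells plated at 1500/well and incubated overnight at 37 °C, then exposed to library compounds for 90 min at 37 °C. Detection reagent was added for 30–60 min at room temperature, and luminescence was read.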
S2 tox: Viability Counterscreen for Primary qHTS for Inhibitors of ATXN expression; Potency, µM (highest dose often 56.7 µM), actives largely listed as cytotoxic; 0.49% of 400,000 active; S2 cells (HEK-293 line with an ATXN2-luciferase reporter) viability, CellTiter-Fluor protease fluorescence, 24 h; also: potency is read from the fitted curve at half-maximal effect; nearly all actives have a fitted effect of over 40% in size
The depositor's hits bear a star; i = inactive; ? = inconclusive; . = no result shown. Compounds with a hit are over-represented: about 4.8% of the library has one in this group of screens. Unless noted, calls follow the shape of the dose curve; as a rule, active = well fitted curve in the direction sought with a large enough effect; inconclusive = small, poorly fitted or top-dose-only effect, or another doubt; inactive = no such curve, though single readings can be large; an effect the other way counts as inactive or inconclusive.

SMILES | DRD3 antagonist | HepG2 tox | ATXN2 expr inh | TGFb SMAD3 inh | DRD3 agonist | S2 tox
O=C(Cn1cncn1)N1CCOc2ccc(CN3CCN(c4ccccc4)CC3)cc2C1 | . | . | . | . | . | i
COc1cccc2cc(C(=O)Nc3ccc(CC(=O)O)cc3)c(=O)oc12 | . | -6.0% | 3.55µM* | -3.1% | 3.4 | i
COc1ccc(CCNC(=O)c2cc3cc(Cl)ccc3nc2N)cc1OC | -7.3 | . | -14.1% | . | 50.6* | i
COc1ccc(C(=O)NNC2=C(C(=O)C(F)(F)F)CCC2)cc1 | 9.1 | -50.0% | -33.2% | 8.91µM* | 4.2 | i
CC(C)c1nc(SCC(=O)c2c[nH]c3ccccc23)n[nH]1 | -60.6* | 12.8% | 0.2% | 10.6% | -41.0 | i
CCC(C)(C)C1CCc2[nH]nc(C(=O)NC3CCCC3)c2C1 (configuration not stated) | 18.9 | -46.5% | 9.8% | 0.2% | -13.2 | i
Cc1nc(-c2ccc(Cl)cc2)sc1CCNC(=O)C(=O)Nc1ccc(F)cc1F | . | -0.2% | 23.4% | -8.9% | 5.6 | i
COc1cc2nc(N3CCN(c4cc(C)ccc4C)CC3)nc(N)c2cc1OC | -24.9 | 11.2µM* | ? | ? | 11.9 | .
CC1=C(C(=O)Nc2ccc(Cl)cc2)C(c2cccs2)n2nnnc2N1 (configuration not stated) | 16.0 | 2.7% | -17.9% | -35.2% | 0.1 | i
CCOC(=O)c1ccc(-c2ccc(/C=N/NC(=O)CN(c3ccccc3Cl)S(C)(=O)=O)o2)cc1 | 52.5 | 0.2% | ? | 5.3% | 44.0* | i
CCC(=O)NC(c1ccc(Cl)cc1Cl)c1ccc2cccnc2c1O (configuration not stated) | 19.4 | -21.0% | 5.62µM* | ? | 12.8 | i
Nc1cccc[n+]1C(c1ccnc2ccccc12)[n+]1ccccc1N | . | -2.8% | . | ? | . | .
Cc1ccc(NC(=O)CN2C(=O)CSc3ccc(S(=O)(=O)N(C)C)cc32)cc1C | . | -26.9% | 9.5% | ? | -12.8 | i
COc1cc(-c2c(C(=O)c3ccccc3)[nH]c(N)c2C(N)=O)ccc1F | 21.2 | . | 21.8% | . | 3.2 | i
CC(C)(C)OC(=O)Nc1ccc(-c2cc(C(=O)NCCCCCCC(=O)NO)no2)cc1 | . | . | 39.2% | . | . | .
CCN(CC)S(=O)(=O)c1ccc(N/N=C(\C)c2ccc(OC)cc2O)nc1 | -9.9 | -63.1% | . | 8.91µM* | 2.4 | i
CC(=O)c1ccc(N2CCN(C(=O)NCc3noc4ccc(C)cc34)CC2)cc1 | . | -47.1% | 3.9% | -25.5% | 3.4 | ?
CCC(C(=O)NC1CCCCC1)n1c(SCc2cccc(C)c2)nc2ccncc21 (configuration not stated) | -0.6 | -35.4% | 1.6% | 12.6µM* | -0.3 | ?
COc1cn(CC(=O)Nc2ccccc2)c(CN2CCCCC2)cc1=O | . | 0.0% | . | 3.6% | 2.2 | .
CCN1CCN(c2ncnc3scc(-c4ccc(C)cc4)c23)CC1 | -92.3* | -21.7% | -8.8% | -6.5% | -6.8 | i
CCOc1ccccc1N1CCN(c2ncnc3scc(-c4ccc(OC)cc4)c23)CC1 | 103.9 | -29.3% | ? | ? | 8.9 | i
O=C(Cn1cc(S(=O)(=O)Cc2ccccc2Cl)c2ccccc21)Nc1cccc(C(F)(F)F)c1 | . | 15.8µM* | . | ? | 0.1 | .
Cc1nn(S(=O)(=O)c2ccc(F)cc2)c(C)c1S(=O)(=O)N1CCCCCC1 | . | -7.7% | 4.3% | ? | 8.9 | i
COc1ccc(NCc2cc3cc4c(cc3n(CC(=O)Nc3ccc(C)c(C)c3)c2=O)OCO4)cc1 | . | -3.5% | -2.9% | 0.1% | -1.5 | i
Cc1ccsc1CN(C(=O)c1ccc(OCC(C)C)cc1)C1CCS(=O)(=O)C1 (configuration not stated) | . | -18.7% | . | . | 2.4 | .
